The supplement of paper PMC6897291

How the values were obtained:
[1] = test system: U-2932; assay: growth inhibition by drug alone (1 - RLU/untreated control) (fraction); higher = stronger inhibition; conditions: 177Lu-lilotomab satetraxetan 0 ug/ml
Outline: (§1)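 RIVA or U-2932 cells, untreated or pretreated 18 h with a radiolabelled anti-CD37 antibody conjugate (~600 MBq/mg; 0.5 µg/ml RIVA, 1 µg/ml U-2932), were washed and seeded at 3,000 cells/well on plates pre-printed with the Selleck Cambridge Cancer Compound library. Doses were 10/100 nM (RIVA) or 10/1,000 nM (U-2932). RealTime-Glo luminescence was read daily from day 3 after 1 h at 37°C. Growth inhibition is 1 − RLU/mean of 48 untreated no-drug wells per plate.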

[2] = test system: RIVA; assay: as above; conditions: 177Lu-lilotomab satetraxetan 0 ug/ml
Outline: as §1

[3] = test system: U-2932; assay: growth inhibition by drug plus 177Lu-lilotomab satetraxetan (1 - RLU/untreated control) (fraction); higher = stronger inhibition; conditions: 177Lu-lilotomab satetraxetan 1 ug/ml
Outline: as §1

[4] = test system: RIVA; assay: as above; conditions: 177Lu-lilotomab satetraxetan 0.5 ug/ml
Outline: as §1

Compound	growth inhibition by drug alone ([1]; 10 nM, time (day): 3)	growth inhibition by drug alone ([1]; 10 nM, time (day): 4)	growth inhibition by drug alone ([1]; 10 nM, time (day): 5)	growth inhibition by drug alone ([1]; 10 nM, time (day): 6)	growth inhibition by drug alone ([1]; 1000 nM, time (day): 3)	growth inhibition by drug alone ([1]; 1000 nM, time (day): 4)	growth inhibition by drug alone ([1]; 1000 nM, time (day): 5)	growth inhibition by drug alone ([1]; 1000 nM, time (day): 6)	growth inhibition by drug alone ([2]; 10 nM, time (day): 3)	growth inhibition by drug alone ([2]; 10 nM, time (day): 4)	growth inhibition by drug alone ([2]; 10 nM, time (day): 5)	growth inhibition by drug alone ([2]; 10 nM, time (day): 6)	growth inhibition by drug alone ([2]; 100 nM, time (day): 3)	growth inhibition by drug alone ([2]; 100 nM, time (day): 4)	growth inhibition by drug alone ([2]; 100 nM, time (day): 5)	growth inhibition by drug alone ([2]; 100 nM, time (day): 6)	growth inhibition by drug plus 177Lu-lilotomab satetraxetan ([3]; 10 nM, time (day): 3)	growth inhibition by drug plus 177Lu-lilotomab satetraxetan ([3]; 10 nM, time (day): 4)	growth inhibition by drug plus 177Lu-lilotomab satetraxetan ([3]; 10 nM, time (day): 5)	growth inhibition by drug plus 177Lu-lilotomab satetraxetan ([3]; 10 nM, time (day): 6)	growth inhibition by drug plus 177Lu-lilotomab satetraxetan ([3]; 1000 nM, time (day): 3)	growth inhibition by drug plus 177Lu-lilotomab satetraxetan ([3]; 1000 nM, time (day): 4)	growth inhibition by drug plus 177Lu-lilotomab satetraxetan ([3]; 1000 nM, time (day): 5)	growth inhibition by drug plus 177Lu-lilotomab satetraxetan ([3]; 1000 nM, time (day): 6)	growth inhibition by drug plus 177Lu-lilotomab satetraxetan ([4]; 10 nM, time (day): 3)	growth inhibition by drug plus 177Lu-lilotomab satetraxetan ([4]; 10 nM, time (day): 4)	growth inhibition by drug plus 177Lu-lilotomab satetraxetan ([4]; 10 nM, time (day): 5)	growth inhibition by drug plus 177Lu-lilotomab satetraxetan ([4]; 10 nM, time (day): 6)	growth inhibition by drug plus 177Lu-lilotomab satetraxetan ([4]; 100 nM, time (day): 3)	growth inhibition by drug plus 177Lu-lilotomab satetraxetan ([4]; 100 nM, time (day): 4)	growth inhibition by drug plus 177Lu-lilotomab satetraxetan ([4]; 100 nM, time (day): 5)	growth inhibition by drug plus 177Lu-lilotomab satetraxetan ([4]; 100 nM, time (day): 6)
O=C(/C=C/c1cccnc1)NCCCCC1CCN(C(=O)c2ccccc2)CC1	0.935	0.894	0.825	0.783	0.982	0.985	0.984	0.985	0.983	0.983	0.982	0.979	0.981	0.982	0.982	0.98	0.909	0.859	0.812	0.758	0.984	0.985	0.986	0.988	0.991	0.991	0.99	0.99	0.99	0.99	0.991	0.991
c1ccc2c(-c3cnn4cc(-c5ccc(N6CCNCC6)cc5)cnc34)ccnc2c1	-0.114	-0.118	-0.0883	0.0163	-0.0225	-0.0275	-0.0302	0.125	-0.24	-0.273	-0.265	-0.249	-0.167	-0.254	-0.224	-0.213	-0.113	-0.0441	0.0116	0.0932	-0.0291	-0.0174	0.0152	0.209	0.399	0.521	0.544	0.537	0.307	0.408	0.431	0.436
Nc1cccc2c1CN(C1CCC(=O)NC1=O)C2=O (stereo unspecified) [Lenalidomide]	0.0697	0.0182	-0.0235	0.0966	0.122	0.186	0.18	0.309	-0.0108	-0.0398	-0.0471	-0.0439	-0.101	-0.141	-0.183	-0.226	0.069	0.101	0.148	0.257	0.215	0.263	0.303	0.434	0.534	0.564	0.587	0.589	0.428	0.481	0.499	0.508
C[C@@H](Oc1cc(-c2cnn(C3CCNCC3)c2)cnc1N)c1c(Cl)ccc(F)c1Cl	0.0921	0.0793	0.115	-0.0753	0.154	0.193	0.301	0.419	0.00835	0.0307	-0.0637	-0.409	-0.398	-0.211	-0.28	-0.62	0.0291	0.0614	0.116	0.192	0.115	0.223	0.397	0.566	0.466	0.573	0.592	0.61	0.405	0.523	0.532	0.543
CO[C@H]1C[C@@H]2CC[C@@H](C)[C@@](O)(O2)C(=O)C(=O)N2CCCC[C@H]2C(=O)O[C@H]([C@H](C)C[C@@H]2CC[C@@H](OCCO)[C@H](OC)C2)CC(=O)[C@H](C)/C=C(\C)[C@@H](O)[C@@H](OC)C(=O)[C@H](C)C[C@H](C)/C=C/C=C/C=C/1C [Everolimus (RAD001)]	0.744	0.686	0.591	0.52	0.743	0.728	0.667	0.605									0.69	0.625	0.558	0.538	0.719	0.729	0.706	0.702	0.821	0.838	0.833	0.788	0.833	0.865	0.876	0.873
O=C(CCCCCCC(=O)Nc1ccccc1)NO [Vorinostat (SAHA)]	-0.0182	-0.0297	-0.0883	-0.201	0.818	0.762	0.691	0.615	-0.119	-0.189	-0.294	-0.432	-0.132	-0.192	-0.199	-0.285	-0.0269	0.0202	0.0234	0.0225	0.849	0.817	0.786	0.742	0.465	0.518	0.537	0.553	0.523	0.578	0.586	0.591
C#Cc1cccc(Nc2ncnc3cc(OC)c(OCCCCCCC(=O)NO)cc23)c1	-0.0221	-0.0137	-0.0216	0.0129	0.966	0.973	0.975	0.978									-0.132	-0.086	-0.0994	-0.0508	0.971	0.977	0.981	0.984	0.365	0.467	0.495	0.496	0.935	0.924	0.926	0.923
Cc1cnc(-c2cnc(NCCNc3ccc(C#N)cn3)nc2-c2ccc(Cl)cc2Cl)[nH]1	0.154	0.101	0.0269	-0.034	0.119	0.0751	-0.139	-0.197									0.0605	0.123	0.113	0.204	0.0116	0.0464	0.0105	0.0661	0.532	0.598	0.613	0.613	0.455	0.536	0.536	0.541
CCCCCOC(=O)Nc1nc(=O)n([C@@H]2O[C@H](C)[C@@H](O)[C@H]2O)cc1F [Capecitabine (Xeloda)]	-0.0672	-0.0894	-0.0926	-0.0992	-0.0819	-0.0438	-0.0714	0.0681									-0.101	-0.0507	0.0153	0.0328	-0.139	-0.0798	-0.0339	0.114	0.468	0.533	0.549	0.549	0.378	0.466	0.465	0.483
